Inconclusive results are not listed. Calls of active or inactive are those of the source. Calls follow the shape of the dose curve; as a rule, active = well fitted curve in the direction sought with a large enough effect; inconclusive = small, poorly fitted or top-dose-only effect, or another doubt; inactive = no such curve, though single readings can be large; an effect the other way counts as inactive or inconclusive.
Columns and labels:
[1] = qHTS of pediatric cancer cell lines to identify multiple opportunities for drug repurposing: Primary screen for TC32 cells (AID 1347089); also: nearly all actives have a fitted effect of over 60% in size
Summary of the method: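 Measured quantity: luminescence from CellTiter-Glo, reflecting metabolically active TC32 cells following 48 h of compound. Curves came straight from multi-point titrations, with 8 or 11 points in primary and 11 in confirmatory screening.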

[2] = qHTS of pediatric cancer cell lines to identify multiple opportunities for drug repurposing: Primary screen for SJ-GBM2 cells (AID 1347091)
Summary of the method: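 Eight- or eleven-point concentration series, 48 h treatment at 37 degrees C in growth media; readout CellTiter-Glo luminescence. Potency and efficacy were taken from the concentration-response curves.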

[3] = qHTS of pediatric cancer cell lines to identify multiple opportunities for drug repurposing: Primary screen for A673 cells (AID 1347092); also: nearly all actives have a fitted effect of over 45% in size
Summary of the method: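 Cells are plated, rested 5 h, dosed by pintool, incubated 48 h, then lysed with CellTiter-Glo and read by luminescence. DMSO is the neutral control; bortezomib at 2.3 uM final is the positive control.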

[4] = qHTS of pediatric cancer cell lines to identify multiple opportunities for drug repurposing: Primary screen for SK-N-MC cells (AID 1347093)
Summary of the method: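 Metabolically active cells were quantified by ATP-dependent luminescence (CellTiter-Glo, 15 min at room temperature) following 48 h treatment. Cells had been plated at 500-1,000 per well and settled for 5 h beforehand.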

[5] = qHTS of pediatric cancer cell lines to identify multiple opportunities for drug repurposing: Primary screen for BT-37 cells (AID 1347094)
Summary of the method: (§1)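 Phenotypic viability qHTS, 48 h compound exposure, CellTiter-Glo luminescence read-out; multi-concentration dosing so that potency and efficacy derive directly from the primary screen's curves.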

[6] = qHTS of pediatric cancer cell lines to identify multiple opportunities for drug repurposing: Primary screen for NB-EBc1 cells (AID 1347095)
Summary of the method: as §1

[7] = qHTS of pediatric cancer cell lines to identify multiple opportunities for drug repurposing: Primary screen for U-2 OS cells (AID 1347096); also: nearly all actives have a fitted effect of over 50% in size
Summary of the method: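 Cells (500-1,000/well) in growth media were settled 5 h at 37 degrees C, then given compounds for 48 h. Viability was read as CellTiter-Glo luminescence. Primary runs used MIPE at 11 points (0.78 nM-46 µM) and NPC at 8 points (0.59 nM-46 µM); follow-ups used 11 points.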

[8] = qHTS of pediatric cancer cell lines to identify multiple opportunities for drug repurposing: Primary screen for SK-N-SH cells (AID 1347098); also: nearly all actives have a fitted effect of over 65% in size
Summary of the method: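 Cells (500-1,000/well) rested 5 h, then received compounds for 48 h; metabolically active cells were measured by CellTiter-Glo luminescence. Final concentrations spanned up to 46 µM (MIPE, 11-point) or 0.59 nM-46 µM (NPC, 8-point) in primary screens, 11-point in follow-ups.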

[9] = qHTS of pediatric cancer cell lines to identify multiple opportunities for drug repurposing: Primary screen for Saos-2 cells (AID 1347097); also: nearly all actives have a fitted effect of over 40% in size
Summary of the method: as §1

Measured: Potency
Potency is read from the fitted curve at half-maximal effect.

CO[C@H]1/C=C\O[C@@]2(C)Oc3c(C)c(O)c4c(O)c(c(C=NN5CCN(C6CCCC6)CC5)c(O)c4c3C2=O)NC(=O)C(C)=CC=C[C@H](C)[C@H](O)[C@@H](C)[C@@H](O)[C@@H](C)[C@H](OC(C)=O)[C@H]1C
active: [1] 0.523 µM | [3] 0.0296 µM | [4] 0.0059 µM | [5] 0.001 µM | [6] 0.001 µM | [7] 2.35 µM | [8] 0.0961 µM
inactive: [2]

COc1cc(Cl)cn2c(-c3cccc(NC4CNC4)n3)cnc12
active: [2] 5.26 µM | [3] 4.69 µM | [4] 2.96 µM | [6] 2.96 µM
inactive: [1]

COc1cc(N2CCN(C)CC2)ccc1Nc1nc(N)c(C(=O)c2c(Cl)cccc2Cl)s1
active: [3] 18.7 µM | [4] 16.6 µM
inactive: [1] | [2] | [7] | [9]

C[C@]12CC[C@@H]3c4ccc(O)cc4CC[C@H]3[C@H]1[C@@H](O)[C@@H](O)[C@H]2O
inactive: [1] | [2] | [6] | [7]
active: [3] 14.8 µM

COc1ccc(CCC(=O)Nc2nc3ccc(Cl)cc3s2)cc1OC
inactive: [1] | [2] | [6] | [7]
active: [3] 18.7 µM | [8] 9.61 µM

c1cc(OCCN2CCCCC2)cc(-c2n[nH]c3ccc(-c4ncn[nH]4)cc23)c1
inactive: [1] | [2] | [6] | [7]
active: [3] 9.35 µM | [5] 19.3 µM

Cc1ccc(C(=O)N(CCCN)[C@@H](c2oc3cc(Cl)ccc3c(=O)c2Cc2ccccc2)C(C)C)cc1
active: [1] 0.0033 µM | [2] 0.001 µM | [3] 0.001 µM | [4] 23.5 µM | [6] 0.001 µM

COc1ccc(-c2cc(=O)c3c(O)cc(O[C@@H]4O[C@H](CO[C@@H]5O[C@@H](C)[C@H](O)[C@@H](O)[C@@H]5O)[C@@H](O)[C@H](O)[C@@H]4O)cc3o2)cc1O
inactive: [1] | [2] | [5] | [7] | [9]
active: [3] 14.8 µM | [4] 7.43 µM | [8] 27.1 µM

CC1CNc2c(cccc2S(=O)(=O)N[C@@H](CCCN=C(N)N)C(=O)N2CC[C@@H](C)C[C@@H]2C(=O)O)C1 (stereo partly specified)
active: [2] 18.7 µM | [3] 5.9 µM | [4] 6.62 µM | [5] 10.9 µM | [6] 6.62 µM | [8] 8.57 µM
inactive: [1]

Clc1ccc(COC(Cn2ccnc2)c2ccc(Cl)cc2Cl)c(Cl)c1 (stereo unspecified)
inactive: [1] | [8]
active: [2] 18.7 µM | [3] 23.5 µM

CCN(CC)CCCCNc1nc2cc(Cl)c(Cl)cc2nc1-c1ccc(-c2cccs2)s1
inactive: [1]
active: [2] 10.5 µM | [3] 11.8 µM | [4] 13.2 µM | [5] 27.3 µM | [9] 18.7 µM

CC(C)[C@H](O)C(=O)N[C@@H](C)C(=O)N[C@@H]1C(=O)N(C)CCc2ccccc21
inactive: [1] | [2] | [5] | [7] | [8]
active: [3] 23.5 µM | [4] 18.7 µM

C#C[C@]1(O)CC[C@H]2[C@H]3CCc4cc(OC)ccc4[C@H]3CC[C@@]21C
active: [3] 18.7 µM
inactive: [1] | [2] | [5] | [6] | [7] | [9]

CCC(=O)N1CCN(c2ccc(-n3c(=O)ccc4cnc5ccc(-c6cnc7ccccc7c6)cc5c43)cc2C(F)(F)F)CC1
active: [1] 0.0739 µM | [2] 0.0187 µM | [3] 0.0118 µM | [4] 0.0053 µM | [6] 0.0662 µM

COc1ccc(Cn2ccc3ccc(C(=O)NO)cc32)cc1
inactive: [1] | [2] | [9]
active: [3] 14.8 µM | [4] 5.9 µM | [6] 8.33 µM | [8] 21.5 µM

CN[C@@H]1CN(c2ccc3c(=O)c(C(=O)O)cn(-c4nccs4)c3n2)C[C@@H]1OC
inactive: [7] | [9]
active: [1] 12.8 µM | [2] 1.15 µM | [3] 8.12 µM | [4] 1.29 µM | [6] 0.407 µM | [8] 9.37 µM

CC1(C)CC(=O)c2c(C(F)(F)F)nn(-c3ccc(C(N)=O)c(NC4CCC(O)CC4)c3)c2C1 (stereo unspecified)
active: [1] 0.208 µM | [2] 0.264 µM | [3] 0.118 µM | [4] 0.0743 µM | [8] 0.304 µM
inactive: [7]

CC(C)CN(C[C@H](O)[C@H](Cc1ccccc1)NC(=O)O[C@H]1CCOC1)S(=O)(=O)c1ccc(N)cc1
inactive: [1] | [2] | [6] | [7]
active: [3] 11.8 µM

O=C(Nc1ncc(SCCN2CCCC2)s1)[C@]1(c2ccc(S(=O)(=O)C3CC3)cc2)C[C@@H]1C1CCCCC1
inactive: [1] | [8]
active: [2] 23.5 µM | [3] 18.7 µM | [4] 20.9 µM | [7] 23.5 µM

Cn1cnc(-c2cc3nccc(Oc4ccc(NC(=S)NC(=O)Cc5ccccc5)cc4F)c3s2)c1
inactive: [1]
active: [2] 0.0469 µM | [3] 29.6 µM | [9] 16.6 µM | [8] 21.5 µM

CC[C@]1(O)C[C@H]2CN(CCC3=c4ccccc4=N[C]3[C@@](C(=O)OC)(c3cc4c(cc3OC)N(C)[C@H]3[C@@](O)(C(N)=O)[C@H](O)[C@]5(CC)C=CCN6CC[C@]43[C@@H]65)C2)C1
active: [1] 0.0587 µM | [2] 0.001 µM | [3] 0.0148 µM | [5] 0.122 µM | [6] 0.0296 µM | [9] 0.148 µM

CN1N=C(N)c2cn([C@@H]3O[C@H](COP(=O)(O)O)[C@@H](O)[C@@H]3O)c3ncnc1c23
active: [1] 4.15 µM | [2] 7.43 µM | [3] 3.72 µM | [4] 0.0042 µM | [6] 1.66 µM | [9] 2.09 µM | [8] 21.5 µM

CN1CCN2c3ncccc3Cc3ccccc3C2C1 (stereo unspecified)
inactive: [1] | [2] | [3] | [4] | [5] | [7] | [8]

NC(N)=Nc1nc(CSCCC(N)=NS(N)(=O)=O)cs1
inactive: [1] | [2] | [5] | [7] | [9]
active: [4] 10.5 µM | [8] 19.2 µM

O=C(NC[C@H](O)CO)c1ccncc1Nc1ccc(I)cc1F
inactive: [1] | [2]
active: [4] 5.26 µM | [8] 21.5 µM

Cc1cc(-c2ncc(CC(=O)Nc3ccc(-c4cnccn4)cn3)cc2C)ccn1
active: [4] 16.6 µM
inactive: [1] | [2] | [7]

CC(C)(OCc1nn(Cc2ccccc2)c2ccccc12)C(=O)O
active: [6] 11.8 µM | [8] 30.4 µM
inactive: [1] | [2] | [7]

CC(=O)NCCC(=O)N[C@@H](CCC(N)=O)C(=O)N[C@@H](CO)C(=O)N[C@@H](CCC(N)=O)C(=O)N[C@@H](CCC(N)=O)C(=O)N[C@H](C(=O)N[C@@H](Cc1ccccc1)C(=O)N[C@]1(C)CCCCCCC=CCCC[C@@](C)(C(=O)N[C@@H](CCC(N)=O)C(=O)N[C@@H](CC(N)=O)C(N)=O)NC(=O)[C@H](CC(C)C)NC(=O)[C@H](CC(C)C)NC(=O)[C@@H](CCCNC(=N)N)NC(=O)[C@H](Cc2c[nH]c3ccccc23)NC(=O)[C@H](CC(C)C)NC(=O)[C@H](CC(N)=O)NC1=O)[C@H](C)O
inactive: [1] | [2] | [4] | [6] | [7] | [8]

CSc1cccc(Nc2ncc3cc(-c4c(Cl)cccc4Cl)c(=O)n(C)c3n2)c1
active: [2] 0.418 µM | [4] 0.0935 µM | [6] 0.372 µM | [9] 0.118 µM
inactive: [1] | [8]

Oc1ccc(C=Cc2cc(O)cc(O)c2)cc1
inactive: [1] | [7]
active: [2] 18.7 µM | [4] 11.8 µM | [5] 21.7 µM | [9] 29.6 µM

CN1c2ccccc2C(=O)N2CCc3c([nH]c4ccccc34)C21 (stereo unspecified)
inactive: [1] | [2] | [5] | [6] | [7]
active: [4] 10.5 µM

CN(C)c1ccc(-c2nc3ncc(Cl)c(N4CCN(CC(=O)Nc5nccs5)CC4)c3[nH]2)cc1
inactive: [1] | [7]
active: [2] 14.8 µM | [6] 2.35 µM | [9] 14.8 µM

CN1CCC[C@H]1CCO[C@](C)(c1ccccc1)c1ccc(Cl)cc1
inactive: [1] | [2] | [5] | [7]
active: [4] 20.9 µM | [8] 30.4 µM

CNC(=O)[C@H](Cc1ccccc1)NC(=O)[C@H](CC(C)C)[C@H](CSc1cccs1)C(=O)NO
inactive: [1] | [2] | [6] | [7]

Cc1nn(Cc2ccccc2Cl)c(C)c1CN(C)CC(O)COc1ccc(Cl)cc1 (stereo unspecified)
inactive: [1] | [7] | [9]
active: [2] 20.9 µM | [4] 1.87 µM | [8] 24.1 µM

CCOC(=O)[C@H](CCc1ccccc1)N[C@@H](C)C(=O)N1CCCC1C(=O)O (stereo partly specified)
active: [4] 8.33 µM
inactive: [1] | [2] | [7] | [9]

NC(=O)c1nnn(Cc2cc(Cl)c(C(=O)c3ccc(Cl)cc3)c(Cl)c2)c1N
active: [2] 18.7 µM | [4] 23.5 µM | [8] 30.4 µM
inactive: [1] | [7]

CNC(=O)[C@H](CC1=CN=C2C=CCC=C12)NC(=O)[C@@H](CC(=O)NO)CC(C)C
active: [4] 0.0059 µM | [5] 0.685 µM | [8] 1.21 µM
inactive: [1] | [2] | [7]

O=C(Nc1ccc(OC(F)(F)F)cc1)c1sccc1NCc1ccnc2ccccc12
inactive: [1] | [2] | [6] | [7] | [8]
active: [4] 26.4 µM | [9] 18.7 µM

Cc1cn([C@@H]2C[C@@H](O)[C@H](CO)O2)c(=O)[nH]c1=O
inactive: [1] | [2] | [6] | [9] | [8]

O=c1cc(-c2ccc(O)c(O)c2)oc2cc(O)cc(O)c12
inactive: [1] | [2] | [5] | [6] | [7] | [9]

— PubChem BioAssay (NCATS)
